According to the supplement of paper PMC3545927:
Some of the results follow. No count for the full screen is at hand.

Molecular target: furin, P09958
Test: furin cleavage Z-score vs untreated control; higher = more cleavage, active = 3.5 or more, inactive = 1 or less, 8 variable residues between constant flanks
In short: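 Furin cleavage was scored on 8-mer peptides joined to a cDNA oligonucleotide and bound to magnetic beads at the N-terminus. Digestion with purified furin (1:10 enzyme:substrate, 0.01 ml, 50 mM HEPES pH 7.5, CaCl2, NaCl) lasted 7.5, 15 or 30 min. Freed DNA was tagged with adapters by PCR, sequenced and counted; the cleavage Z-score is the lowess-adjusted log count versus furin-free reactions, scaled by median absolute deviation.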

Chain of furin, P09958 (P09958 whole entry): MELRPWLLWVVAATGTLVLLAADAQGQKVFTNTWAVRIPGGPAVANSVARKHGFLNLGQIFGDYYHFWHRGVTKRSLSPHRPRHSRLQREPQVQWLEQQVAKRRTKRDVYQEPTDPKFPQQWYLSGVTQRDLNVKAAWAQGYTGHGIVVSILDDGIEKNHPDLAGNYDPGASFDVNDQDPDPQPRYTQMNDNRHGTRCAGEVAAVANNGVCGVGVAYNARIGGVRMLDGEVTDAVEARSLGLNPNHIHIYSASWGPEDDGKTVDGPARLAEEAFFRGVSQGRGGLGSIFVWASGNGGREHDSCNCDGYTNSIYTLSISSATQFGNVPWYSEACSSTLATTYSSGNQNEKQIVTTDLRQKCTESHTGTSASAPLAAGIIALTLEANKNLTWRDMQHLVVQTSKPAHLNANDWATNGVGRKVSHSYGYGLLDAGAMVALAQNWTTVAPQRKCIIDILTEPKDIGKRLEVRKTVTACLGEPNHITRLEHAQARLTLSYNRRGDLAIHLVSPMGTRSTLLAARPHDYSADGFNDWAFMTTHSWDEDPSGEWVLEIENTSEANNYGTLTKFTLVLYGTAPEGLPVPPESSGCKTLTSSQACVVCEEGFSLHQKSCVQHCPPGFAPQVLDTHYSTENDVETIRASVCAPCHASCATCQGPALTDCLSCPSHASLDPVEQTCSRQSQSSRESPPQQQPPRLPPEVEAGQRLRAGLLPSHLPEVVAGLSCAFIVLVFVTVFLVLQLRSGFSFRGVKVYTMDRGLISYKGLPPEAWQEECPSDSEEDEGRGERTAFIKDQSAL

| Sequence | furin cleavage Z-score (7.5 min) | furin cleavage Z-score (15 min) | furin cleavage Z-score (30 min) |
| --- | --- | --- | --- |
| CASGPCSAHLAGNASASA [HC2496] | -0.802 (inactive) | 0.24 (inactive) | 0.168 (inactive) |
| CAADAVDGAGAGNASASA [CS10] | 0.632 (inactive) | -1.19 (inactive) | 1.15 |
| CALNNTRPPLAGNASASA [HC430] | 2.07 | 0.471 (inactive) | 1.95 |
| CACGSSDLYLAGNASASA [HC723] | -2.29 (inactive) | -1.54 (inactive) | -0.552 (inactive) |
| CATTPCSVSWAGNASASA [HC1890] | -0.725 (inactive) | -1.82 (inactive) | -0.963 (inactive) |
| CAQVGDFHYVAGNASASA [HC1208] | -1.01 (inactive) | 0.348 (inactive) | -0.0115 (inactive) |
| CAKQHRLKRYAGNASASA [FS-1349] | 11.1 (active) | 11.6 (active) | 10 (active) |
| CARVERFKRDAGNASASA [FS-1567] | 12.4 (active) | 11.1 (active) | 8.4 (active) |
| CAGPIRLKRDAGNASASA [FS-593] | 15 (active) | 15.3 (active) | 10.9 (active) |
| CALPGNPAIAAGNASASA [HC1051] | 0.0659 (inactive) | -0.342 (inactive) | -0.64 (inactive) |
| CACGPVYCFTAGNASASA [HC412] | 0.624 (inactive) | 0.0869 (inactive) | -0.506 (inactive) |
| CARKRRKRKKAGNASASA [FS-858] | 0.153 (inactive) | 0.772 (inactive) | 1.09 |
| CAPPLVETWKAGNASASA [HC1308] | 2.31 | 0.789 (inactive) | -0.408 (inactive) |
| CAVKSRKRRKAGNASASA [FS-149] | 11 (active) | 11.7 (active) | 8.76 (active) |
| CAHPLRKRRKAGNASASA [FS-131] | 8.81 (active) | 9.6 (active) | 7.46 (active) |
| CASTPCSAHIAGNASASA [HC2564] | -0.152 (inactive) | -1.03 (inactive) | -0.677 (inactive) |
| CALWWLQYFLAGNASASA [HC582] | -0.496 (inactive) | -0.768 (inactive) | -1.19 (inactive) |

| Sequence | furin cleavage Z-score (7.5 min) | furin cleavage Z-score (15 min) | furin cleavage Z-score (30 min) |
| --- | --- | --- | --- |
| CAEVVDSTWVAGNASASA [HC132] | -0.25 (inactive) | 1.14 | -1.05 (inactive) |
| CATTPDSGSWAGNASASA [HC52] | -0.899 (inactive) | -0.656 (inactive) | -0.757 (inactive) |
| CASTPCSKHLAGNASASA [HC2534] | 1 | -1.62 (inactive) | 0.302 (inactive) |
| CASTPRSKRLAGNASASA [FS-1091] | 3.77 (active) | 6.77 (active) | 5.46 (active) |
| CAHTWREKRLAGNASASA [FS-31] | 1.05 | 0.418 (inactive) | 0.0913 (inactive) |
| CATTYRSKRLAGNASASA [FS-886] | 8.78 (active) | 10.5 (active) | 9.12 (active) |
| CASTPCSARLAGNASASA [HC2553] | 0.576 (inactive) | 0.581 (inactive) | -0.498 (inactive) |
| CAVLEESKRLAGNASASA [FS-1429] | -0.217 (inactive) | -1.55 (inactive) | -0.503 (inactive) |
| CAEVQTSTWVAGNASASA [HC2202] | 0.816 (inactive) | 1.29 | 1.14 |
| CARRRRPRREAGNASASA [FS-1404] | 7.83 (active) | 8.28 (active) | 6.14 (active) |
| CADPLRPRREAGNASASA [FS-122] | 5.53 (active) | 5.14 (active) | 4.87 (active) |
| CARRPRPRREAGNASASA [FS-1480] | 8.98 (active) | 9.92 (active) | 8.21 (active) |
| CARRRRPERGAGNASASA [FS-495] | 1.03 | 0.676 (inactive) | 1.87 |
| CARRPRFKDIAGNASASA [FS-3058] | 0.143 (inactive) | -0.201 (inactive) | 0.618 (inactive) |
| CADPLVAEEDAGNASASA [HC1289] | -0.0204 (inactive) | -0.956 (inactive) | -0.261 (inactive) |
| CARRRRPERVAGNASASA [FS-3064] | 0.335 (inactive) | 0.809 (inactive) | 1.19 |
